Screens deposited in PubChem BioAssay by several laboratories.
KLF5 inhibitor = kruppel-like factor 5 inhibition. inhibition, % at 5 µM. 290,000 tested, 0.23% active. DLD-1 KLF5 promoter-luciferase reporter, luminescence;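 active = inhibition above a per-plate limit of that plate's mean compound inhibition plus 3 SD, cut at about 60% in these data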;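 also: 0% = DMSO wells and 100% = LY294002 at 200 µM; higher means less KLF5 promoter-driven luciferase light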
APP 5UTR inh = APP translation inhibition; inhibition, % at 2 µM; SH-SY5Y APP 5'UTR-luciferase reporter, luminescence; AID 1285; 190,000 tested, 0.82% active;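 active = inhibition above a set limit, derived from the sample mean plus 3 SD, cut at about 45% in these data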
IEC-6 cytotox = kills IEC-6 intestinal cells in KLF5 counter-screen; IEC-6 cytotoxicity, luminescence viability; inhibition, % at 5 µM; 290,000 tested, 0.78% active;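 also: 0% = plate median of test compound wells and 100% = cytotoxic reference compound wells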
Ba/F3 V617F tox = lowers viability of Ba/F3 cells expressing EpoR and JAK2V617F; ATP luminescence; inhibition, % at 5.6 µM; 220,000 tested, 1.1% active;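 active = inhibition above the campaign mean plus 3 SD over all tested compounds, cut at about 24% in these data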;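 also: cytokine-independent growth of Ba/F3 cells driven by EpoR plus mutant JAK2; 0% = DMSO-treated cells and 100% = JAK inhibitor I control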
aSyn 5UTR inh = 5' untranslated region of α-synuclein, MLPCN primary screen; alpha-synuclein 5'UTR reporter, inhibitor activity; inhibition, % (tested at 7.5 µM); 300,000 tested, 0.82% active; AID 1813; in the data active = inhibition above about 60%;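 also: H4 neuroglioblastoma cells stably carrying SNCA 5'UTR luciferase fusion; 0% = DMSO wells and 100% = positive control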
BaF3 parental = counter-screen for JAK2V617F inhibitors: parental Ba/F3 viability inhibitors. CellTiter-Glo ATP luminescence. inhibition, % at 5.6 µM. 220,000 tested, 1.1% active;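 active = inhibition above a per-campaign cutoff, the mean inhibition of all tested compounds plus 3 SD, cut at about 27% in these data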;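 also: 0% = DMSO wells and 100% = JAK Inhibitor I control wells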
IEC-6 tox confirm = IEC-6 cytotoxicity, confirmation assay; IEC-6 rat intestinal epithelial viability, luminescence; 1,900 tested, 63% active; inhibition, % at 5 µM; shares compounds with IEC-6 cytotox;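 also: 0% = vehicle and 100% = reference cytotoxic drug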
* = called active by the depositor; ? = inconclusive; nt = not tested or not shown. Most compounds without a hit are left out; they make up all but 2.1% or so of the library. Rule as the data show it, unless noted: active = inhibition above about 22%; inactive = the rest.

SMILES	KLF5 inhibitor	APP 5UTR inh	IEC-6 cytotox	Ba/F3 V617F tox	aSyn 5UTR inh	BaF3 parental	IEC-6 tox confirm
Cc1nn(Cc2noc(C(=O)NC3CCC(C)CC3)n2)c(C)c1Br (stereo unspecified)	-16	nt	35*	nt	16	nt	24*
CCS(=O)(=O)c1ncc(Cl)c(C(=O)Nc2ccc(C)cc2)n1	20	nt	75*	nt	-27	nt	42*
S=C1N(c2ccccc2)C(c2ccc(Br)cc2)N2CCCN12 (stereo unspecified)	10	nt	6	4	-20	-1	nt
COCCNC(=S)N/N=C(\C)c1ccccc1O	40	79*	85*	1	-161	9	18
CC1(C)CCC/C(=C\c2ccccc2)C1=O	nt	nt	nt	nt	4	nt	nt
Cc1cc(NC(=O)CSc2nc3ccccc3c(=O)n2C2CCCC2)no1	31	-9	63*	13	86*	8	56*
c1ccc(CSc2nnc3ccc(-c4ccncc4)nn23)cc1	-8	-10	4	4	0	3	nt
CSc1nnc(NC(=O)c2nc(S(=O)(=O)Cc3cccc(C)c3)ncc2Cl)s1	24	nt	45*	nt	-10	nt	19
Cc1ccc(-c2nc3cc(NC(=O)C(C)C)ccc3o2)cc1C	-147	-160	5	-3	61	3	nt
CCOc1cc(-c2nc3ccccc3s2)ccc1O	-55	nt	2	4	-98	0	nt
CC1(C)OC(=O)C(=NNc2ccccc2)C(=O)O1	9	1	0	-2	-3	0	nt
COc1cc(/C(C)=N/NC(=O)c2cccc(S(=O)(=O)N3CCCC3)c2)cc(OC)c1OC	-25	nt	3	nt	1	nt	nt
CCOC(=O)c1ccc2c(c1)n(CCO)c(C)[n+]2CC	-24	7	-1	1	14	6	nt
COc1ccc(C(=O)O/N=C/c2ccc(S(=O)(=O)c3ccc(Cl)cc3)nc2)cc1	nt	nt	nt	nt	-15	nt	nt
CCN(C(=O)COC(=O)c1cc(-c2ccccc2)nc2c1c(C)nn2-c1ccccc1)C1CCS(=O)(=O)C1 (stereo unspecified)	-20	-1	1	3	3	8	nt
CS(=O)(=O)c1ncc(Cl)c(C(=O)Nc2ccc(OC(F)F)cc2)n1	-6	nt	99*	nt	-49	nt	29*
O=C(Nc1nc2ccc(S(=O)(=O)N3CCCC3)cc2s1)C1CCCCC1	36	77*	70*	82*	72*	79*	56*
CCc1ccc(CCC(=O)Nc2ccc(Cl)cc2)o1	-13	nt	4	nt	-67	nt	nt
CCn1ncc(C2=NOC(C(=O)NCc3ccc(OC)cc3)C2)c1C (stereo unspecified)	-3	-5	22*	-2	13	1	10
CCN(c1ccccc1C(=O)O)S(=O)(=O)c1ccc2[nH]c(=O)[nH]c2c1	-5	nt	2	nt	20	nt	nt
FC(F)(F)c1ccc(Sc2nnc(-c3cccs3)n2CC2CCCO2)nc1 (stereo unspecified)	-12	19	0	-1	20	1	nt
CC(=O)c1ccc(N/N=C(/C(N)=O)C2=NC(C)(C)Cc3ccccc32)cc1	24	27	40*	-1	?	0	33*
O=C(c1ccccc1)c1coc2c1C(=O)c1ccccc1C2=O	-17	-37	-1	1	-80	4	nt
Cc1ccc(Cn2nnnc2CN2CCC(c3nc4ccc(Cl)cc4[nH]3)CC2)cc1	46	68*	88*	92*	78*	82*	54*
CCOC(=O)c1nc(NNC(=O)c2ccc([N+](=O)[O-])cc2)sc1C	53	nt	38*	nt	62*	nt	21
SMILES	KLF5 inhibitor	APP 5UTR inh	IEC-6 cytotox	Ba/F3 V617F tox	aSyn 5UTR inh	BaF3 parental	IEC-6 tox confirm
CC1CN(S(=O)(=O)c2cccc(C(=O)NCCCn3ccnc3)c2)CC(C)O1 (stereo unspecified)	-22	3	1	1	5	5	nt
CCOc1ccccc1-n1c(COc2ccc(C)cc2)nnc1SCC(N)=O	13	5	0	3	6	6	nt
CCN1CCS/C1=C\C=C\C1=[N+](CC)CCS1	5	-3	37*	101*	19	90*	31*
Cn1cccc1/C=C1\SC(=Nc2ccc(O)cc2)NC1=O	46	nt	90*	89*	-47	87*	66*
CC1=[N+](C)c2c(ccc3cccnc23)C1(C)C	-46	20	26*	72*	nt	63*	33*
Cc1ccccc1OCCN1C(=O)C(=O)c2cccc(C)c21	-23	nt	10	2	-16	9	nt
